According to PubChem BioAssay (Tox21):
Where “and” joins values, the source holds several entries; their conditions need not be identical. Equal values may be shown once. Results filed as inconclusive are left out. A structure can be active in one record and inactive in another. Calls of active or inactive are those of the source. The call rests on the fitted dose curve; in most records, active means well fitted cell-killing curve with a large enough effect in the repeat runs; inconclusive means weak or mixed curves, or effect the other way; inactive means flat fitted curve, though single readings scatter.

Assay: qHTS RealTime-Glo MT Cell Viability Assay in HEK293 cells - 40 hour (AID 1224874); further: nearly all actives have a fitted effect of over 50% in size
Details: RealTime-Glo luminescence; max response: active compounds read low
Procedure, shortened: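 Kinetic, non-lysing viability readout. Seed HEK293 (600/well) with reagent, incubate 5 h at 37 C/5% CO2, pin 23 nL compound in DMSO, incubate at 37 C, read luminescence at 0, 8, 16, 24, 32, 40 h.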
On the % scale 0 is the no-effect control and ±100 the full control effect; potency means the concentration at half of the fitted maximal effect.

SMILES	max response	Potency
O=C(O)C(Cl)(Cl)Cl	1.76% (inactive) and 3.09% (inactive)	
CCCCCCCCCCCCn1cc[n+](C)c1	14.2% (inactive)	
COc1ccccc1N	3.5% (inactive) [middle of 4 runs]	
Oc1cccc2cccnc12	-0.234% (inactive)	13.9 µM (active) and 23.3 µM (active) and 12.7 µM (active)
O=P1(N(CCCl)CCCl)NCCCO1 (centres undefined)	4.44% (inactive) and 0.328% (inactive) and -5.68% (inactive)	
CCC(=O)C(CC(C)N(C)C)(c1ccccc1)c1ccccc1 (centres undefined)		24.4 µM (active)
CC(=O)O	1.59% (inactive) [middle of 4 runs]	
C=CCOC(Cn1ccnc1)c1ccc(Cl)cc1Cl (centres undefined)		17.4 µM (active) and 38.9 µM (active)
O=c1[nH]c(=O)n(Cl)c(=O)n1Cl	3.74% (inactive) and 3.92% (inactive) and 2.88% (inactive)	
OCCOc1ccccc1	-3.05% (inactive) and 0.273% (inactive) and 2.22% (inactive)	
Nc1ccc(Cl)cc1	-5.43% (inactive) and 1.39% (inactive)	
CC(Cl)(Cl)C(=O)O	2.34% (inactive) and 8.45% (inactive) and 2.19% (inactive)	
Cc1cc(-c2ccc(N)c(C)c2)ccc1N	-20.5% (inactive) and -19.5% (inactive) and -26% (inactive)	
CCCCCCCCCCCCCC[P+](CCCCCC)(CCCCCC)CCCCCC		2.47 µM (active) and 1.75 µM (active) and 1.23 µM (active)
O=S(=O)(O)O	-2.52% (inactive) [middle of 6 runs]	
C1CCC(NC2CCCCC2)CC1	3.03% (inactive) and 3.3% (inactive) and 2.02% (inactive)	
COc1ccc(N)cc1	-4.85% (inactive) [middle of 4 runs]	
CCCCn1cc[n+](C)c1C	-1.35% (inactive) [middle of 6 runs]	
CCNc1nc(Cl)nc(NCC)n1	-0.397% (inactive) and 5.74% (inactive) and 5.58% (inactive)	
CCCCCCn1cc[n+](C)c1		19.7 µM (active) [middle of 5 runs]
O=C(O)c1nc(Cl)ccc1Cl	3.62% (inactive) and 10.3% (inactive) and 7.66% (inactive)	
O=C(O)CCl	1.08% (inactive) and -1.37% (inactive)	
O=C(O)CC(O)(CC(=O)O)C(=O)O	6.24% (inactive) and 7.96% (inactive) and 3.83% (inactive)	
O=C(O)C(Cl)Cl	5.65% (inactive) [middle of 4 runs]	
CCCCCCCCn1cc[n+](C)c1		3.46 µM (active) [middle of 4 runs]
Nc1ccc(-c2ccc(N)c(Cl)c2)cc1Cl		12.4 µM (active) and 14.4 µM (active) and 12.3 µM (active)
COP(=O)(OC)C(O)C(Cl)(Cl)Cl (centres undefined)	-4.55% (inactive) and 3.86% (inactive)	
CCC[N+]1(C)CCCCC1	-1.58% (inactive) and 7.15% (inactive) and 0.391% (inactive)	
